Screening data: PubChem, several laboratories
TIM10 inh: inhibits growth of TIM10 yeast strain. S. cerevisiae TIM10 strain growth, BacTiter-Glo luminescence, 24 h. inhibition, % at 10 µM. 330,000 tested, 1.4% active;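 active = inhibition of 40% or more at the single tested concentration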;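 also: wild-type TIM10 isogenic control strain grown at permissive 25 °C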
SKKanGAS inh: inhibitors of SKKanGAS S. pyogenes growth in kanamycin (SK-promoter or general growth effect) | BacTiter-Glo, 6 h | inhibition, % at 7.5 µM | 300,000 tested, 1.3% active;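 active = mean replicate score, as percent of positive control median, at least 50; inconclusive = mean below 50 but one replicate at or above 50; inactive = mean and every replicate below 50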;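 also: strain carries kanamycin resistance gene driven by streptokinase promoter and grows in 40 µg/ml kanamycin; loss of luminescence reflects streptokinase promoter inhibition or plain growth inhibition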
ATG4B inhibitor: ATG4B (human) cysteine protease inhibition | inhibition, % at 8.33 µM | 340,000 tested, 0.51% active | AID 504462 | ATG4B cleavage of LC3-PLA2, NBD-HPC fluorescence, 1 h; in the data active = inhibition above about 40%
Target sequence (Q9Y4P1 whole entry, looked up): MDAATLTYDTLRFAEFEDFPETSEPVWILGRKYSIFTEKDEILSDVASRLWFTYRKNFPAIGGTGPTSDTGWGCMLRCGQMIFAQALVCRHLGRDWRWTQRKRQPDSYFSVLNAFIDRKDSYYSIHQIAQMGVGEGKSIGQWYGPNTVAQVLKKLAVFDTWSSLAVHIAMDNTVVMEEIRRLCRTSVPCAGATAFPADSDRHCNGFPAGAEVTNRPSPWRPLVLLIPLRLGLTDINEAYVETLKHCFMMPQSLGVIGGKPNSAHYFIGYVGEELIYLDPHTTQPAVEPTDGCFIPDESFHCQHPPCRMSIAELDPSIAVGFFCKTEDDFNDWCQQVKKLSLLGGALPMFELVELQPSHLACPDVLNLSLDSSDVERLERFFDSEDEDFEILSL
PfHsp90 yeast 2: inhibits growth of yeast expressing Plasmodium falciparum Hsp90; AID 504621; inhibition, % at 9.4 µM; S. cerevisiae expressing PfHsp90, BacTiter-Glo ATP, 48 h; yeast lacking PDR1 and PDR3 efflux regulators; 310,000 tested, 0.32% active;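 active = every replicate shows inhibition above about 80%, whatever the replicate mean, limit read from the data; inconclusive = mean inhibition reaches the set limit but some replicate falls short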
tim10-1 inh: inhibits growth of tim10-1 mutant yeast | S. cerevisiae tim10-1 ts strain growth, BacTiter-Glo, 24 h | 330,000 tested, 2.2% active | AID 463190 | inhibition, % at 20 µM;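 active = inhibition of at least 40%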;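 also: mutant grown at 25 °C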
tim23-1 inh: tim23-1 yeast growth inhibition. S. cerevisiae tim23-1 growth, BacTiter-Glo luminescence, 24 h. inhibition, % at 20 µM. 330,000 tested, 1.3% active. AID 463212;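 active = growth inhibition of the mutant yeast at or above 50%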;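 also: temperature-sensitive mutant grown at 25 °C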
tim10-1 conf: tim10-1 yeast growth inhibition, confirmed; shares compounds with tim10-1 inh; S. cerevisiae tim10-1 ts strain growth, BacTiter-Glo, 24 h; inhibition, % at 20 µM; 7,400 tested, 56% active; AID 463213;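 active = inhibition of yeast growth at or above a set limit in either of two repeat tests at 20 µM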;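 also: tim10-1 mutant grown at permissive 25 °C to find synthetic lethal compounds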
tim10 confirm: confirmation of TIM10 yeast growth inhibitors. S. cerevisiae tim10 strain growth, BacTiter-Glo luminescence, 24 h. inhibition, % at 10 µM. 4,600 tested, 63% active. shares compounds with TIM10 inh. AID 463215;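 active = inhibition of yeast growth at or above a set limit in either of two replicates at 10 µM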; also: this counterscreen used the strain with wild-type TIM10
Numbers stand for hits; i = inactive; ? = inconclusive; nt = no result shown. Rows were chosen to be rich in hits. Some 4.7% of all compounds tested hit in one or more screens of this group.

SMILES	TIM10 inh	SKKanGAS inh	ATG4B inhibitor	PfHsp90 yeast 2	tim10-1 inh	tim23-1 inh	tim10-1 conf	tim10 confirm
CNc1cc(CSC)nc(SCc2ccc(Cl)cc2Cl)n1	44.2	i	i	i	48.9	i	40.6	37.1
Cc1cccc(NC(=O)c2cc([N+](=O)[O-])ccc2NCC2CCCO2)n1 (stereo not given)	49.1	i	i	i	i	i	nt	42.7
COc1cc2c(cc1NC(=O)c1ccncc1)oc1ccccc12	42	i	i	i	46	i	i	47
c1ccc2c(c1)nc(N1CCOCC1)c1c3ccccc3[nH]c21	49	i	i	i	40	i	i	61
CN1CCN(/N=C/c2c3ccccc3c(Cl)c3ccccc23)CC1	47.2	i	i	nt	47.3	i	52.2	46.0
O=S(=O)(Nc1ccccc1)c1ccc(Oc2ncc(C(F)(F)F)cc2Cl)cc1	49	i	i	i	49	i	46	51
O=C(CCc1ccccc1)Nc1nnc(-c2ccc3c(c2)OCCO3)o1	i	i	i	i	i	i	nt	nt
COc1cc2c(cc1NS(=O)(=O)N1CCCC1)oc1ccccc12	47	i	i	i	43	i	i	43
O=C(c1ccoc1)N1CCCC(Nc2ccc(F)c(F)c2)C1 (stereo not given)	i	i	i	i	i	i	nt	nt
CCOc1ccc(C(=O)N2CCN(c3cccc(C)c3C)CC2)cc1	42	i	i	nt	45	i	33	32
FC(F)(F)c1cccc(NC(=S)Nc2cccc(NC(=S)Nc3cccc(C(F)(F)F)c3)n2)c1	48.1	i	i	i	52.6	i	33.2	32.1
NC(=O)/C=C/C(=O)Nc1ccc(Cl)cc1	55	i	i	i	61	i	61	56
Oc1ccccc1/C=N/Nc1cccc2cccnc12	50	i	i	nt	41	i	37	35
CC(C)C(NC(=O)c1c(F)cccc1F)C(=O)N1CCN(S(=O)(=O)/C=C/c2ccccc2)CC1 (stereo not given)	i	nt	i	i	i	i	nt	nt
O=S(=O)(c1ccc2ccccc2c1)N1CCN=C1SCc1cccnc1	i	i	i	i	i	i	nt	nt
CCOC(=O)Cc1csc(NC(=O)c2ccc3c(c2)OCO3)n1	43	i	i	nt	i	i	nt	i
Clc1ccc2nc(-c3ccncc3)cc(-c3ccccc3)c2c1	i	i	i	i	i	i	nt	nt
CCCNC(=O)c1ccc(CN2CCc3ccccc3C2)cc1	i	i	i	i	i	i	nt	nt
COc1ccc(S(=O)(=O)NCC2CCCN(Cc3ccccc3Cl)C2)cc1 (stereo not given)	i	i	i	i	i	i	nt	nt
CS(=O)(=O)N(CC(=O)Nc1ccc(S(=O)(=O)N2CCCC2)cc1)c1cccc(F)c1	i	i	i	i	i	i	nt	nt
CCOc1cc(-c2nc(-c3ccccc3OC)no2)cc(OCC)c1OCC	i	i	i	i	i	i	nt	nt
O=C(NCCc1c[nH]c2ccccc12)c1ccc(F)cc1F	i	i	i	i	i	i	nt	nt
C=C1CCC[C@]2(C)C[C@H]3OC(=O)C(CN(Cc4ccc(OC)c(OC)c4)CC(C)O)[C@H]3CC12 (stereo not given in full)	44.3	i	i	i	42.8	i	39.7	45.8
CC(C)Cc1cc(C(=O)Nc2cc(C(F)(F)F)ccc2Cl)no1	i	i	i	nt	i	i	nt	nt
O=C(Oc1cccnc1)c1ccccc1[N+](=O)[O-]	50	i	i	i	52	i	33	33
SMILES	TIM10 inh	SKKanGAS inh	ATG4B inhibitor	PfHsp90 yeast 2	tim10-1 inh	tim23-1 inh	tim10-1 conf	tim10 confirm
CCc1n[nH]c(=S)n1/N=C/c1ccccc1OCc1ccc(Cl)cc1	i	i	i	i	i	i	nt	nt
Cc1ccc2c(C(=O)CN3CC(C)CC(C)C3)c(C)[nH]c2c1 (stereo not given)	i	i	nt	i	i	i	nt	nt
COc1ccc2cc3cc(C(=O)Nc4ccccc4N4CCN(C)CC4)oc3nc2c1	44	i	i	i	55	i	44	i
COCCNC(=O)c1cc2cc3ccc(OC)cc3nc2o1	i	i	i	i	i	i	nt	nt
CC(C)[C@@H]1CC[C@@H](C)c2c(-c3ccccc3)n[nH]c21	46	88	i	i	40	i	i	49
Cc1ccc(OCC(=O)NNC(=O)C(C)Sc2ncnc3sc(C)c(C)c23)cc1 (stereo not given)	55	i	i	i	42	i	42	i
O=C1CS/C(=C\S(=O)(=O)c2ccc(Cl)cc2)N1	i	i	i	i	i	i	nt	nt
O=C(NC(=S)Nc1ccccc1N1CCCCC1)c1cccs1	52	i	i	i	43	i	34	61
COc1ccc2[nH]c(CN3CCN(CCC(C)C)C(CCO)C3)c(C)c2c1 (stereo not given)	i	i	i	i	i	i	nt	nt
O=C(/C=C/c1c[nH]c2ccccc12)c1ccccc1	52.9	i	i	i	45.0	i	36.8	i
CCCCc1ccc(NC(=S)N2CCCC(C)C2)cc1 (stereo not given)	44.6	i	i	i	43.5	i	i	31.4
COc1ccc(OC)c(C2C=C(C34CC5CC(CC(C5)C3)C4)NC(=S)N2)c1 (stereo not given)	41	52	i	i	47	i	i	i
CCC(=O)NC(=S)N1CCN(c2ccc([N+](=O)[O-])cc2Cl)CC1	i	i	i	i	i	i	nt	nt
CCCc1cc(N2CCCC2)n2nc(C)c(-c3ccccc3)c2n1	51	i	i	nt	47	i	i	i
Cn1c(=O)c2c(nc(SCc3ccccc3)n2Cc2ccc(Cl)cc2)n(C)c1=O	43.0	80.3	i	i	i	i	nt	i
CCc1nc2c(c(=O)[nH]1)C1(CCCC1)Cc1ccccc1-2	i	i	i	i	i	i	nt	nt
O=C(O)CN=C1NC2(CCCC2)Cc2ccccc21	i	i	i	i	i	i	nt	nt
OC1CCC(NC(=S)Nc2ccc(SC(F)F)cc2)CC1 (stereo not given)	i	i	i	i	i	i	nt	nt
Cc1cccc(NC(=O)CSCC(=O)N2CCN(Cc3ccc4c(c3)OCO4)CC2)c1	i	i	i	i	i	i	nt	nt
Cc1ccc2c(c1)c1n[nH]c(=S)nc1n2CCc1ccccc1	41	i	i	i	46	i	i	38
Cc1cccc(Cn2ccc(NC(=O)c3ccc4c(c3)OCO4)n2)c1	40	i	i	i	i	i	nt	34
CC(C)CCN(C(=S)Nc1cccc(F)c1)C(C)c1cccs1 (stereo not given)	i	i	i	i	i	i	nt	nt
